Measured values published in PubChem BioAssay (EPA / NIEHS).
The source made the active and inactive calls. Rule for the calls: active = hit-call score of the fitted dose curve at least 0.9, where 1 is the maximum; inactive = score below 0.9.

Legend:
Conditions in all cases: mRNA level, 48 h; actives raise or lower the signal
[1] = read-out: JUN Transcription Factor, JUN (gene 3725); assay: LTEA_HepaRG_JUN: Life Technologies and Expression Analysis (LTEA) Assay for JUN Transcription Factor using HepaRG (AID 2283513)
In short: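 Gene-expression endpoint: JUN mRNA (qRT-PCR, normalized to three reference genes) in HepaRG cultures treated 48 h with chemicals, duplicate wells, 100 uM maximum with half-log dilutions; bidirectional fitting relative to 0.5% DMSO.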

[2] = read-out: Lipase C (LIPC), LIPC (gene 3990); assay: LTEA_HepaRG_LIPC: Life Technologies and Expression Analysis (LTEA) Assay for Lipase C (LIPC) using HepaRG (AID 2283514)
In short: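 In this multiplexed gene-expression screen, human HepaRG cultures received test chemicals for 48 h across eight concentrations with 100 uM highest, in duplicate. Values reflect LIPC mRNA induction or suppression versus DMSO vehicle, from normalized qRT-PCR.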

[3] = read-out: MicroRNA 122 (MIR122), gene 406906; assay: LTEA_HepaRG_MIR122: Life Technologies and Expression Analysis (LTEA) Assay for MicroRNA 122 (MIR122) using HepaRG (AID 2283516); note: the transcript read is the microRNA miR-122
In short: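 Changes in transcript abundance, up or down relative to 0.5% DMSO vehicle, were scored after 48 h chemical treatment of HepaRG cells (maximum 100 uM). Quantification used TaqMan qRT-PCR normalized to housekeeping genes.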

MYC, MYC (gene 4609) = assay: LTEA_HepaRG_MYC: Life Technologies and Expression Analysis (LTEA) Assay for MYC using HepaRG (AID 2283518)
In short: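 Expression changes were scored by TaqMan qRT-PCR with ACTB, GAPDH and POLR2A normalization. Cultures in serum-free induction medium received duplicate 8-point concentration series, highest 100 uM, for 48 h; DMSO (0.5%) served as baseline.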

[4] = read-out: matrix metalloproteinase-3 (MMP3), MMP3 (gene 4314); assay: LTEA_HepaRG_MMP3: Life Technologies and Expression Analysis (LTEA) Assay for matrix metalloproteinase-3 (MMP3) using HepaRG (AID 2283519)
In short: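 Human liver HepaRG cultures received chemicals (top concentration 100 uM, 0.5% DMSO) for 48 h in duplicate. MMP3 mRNA induction or loss was then assessed via TaqMan qRT-PCR with housekeeping-gene normalisation.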

[5] = read-out: Nuclear factor NF-kappa-B p105 subunit (Homo sapiens) (UniProt P19838); assay: LTEA_HepaRG_NFKB1: Life Technologies and Expression Analysis (LTEA) Assay for Nuclear Factor Kappa B Subunit 1 (NFKB1) using HepaRG (AID 2283521);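 note: differentiated human HepaRG liver cells in serum-free induction medium; TaqMan qRT-PCR transcript normalised to ACTB GAPDH and POLR2A housekeeping genes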
In short: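 NFKB1 transcript was measured by TaqMan qRT-PCR on Fluidigm arrays, normalised to three housekeeping genes and fitted in both directions against 0.5% DMSO. HepaRG cells were dosed in duplicate for 48 h in serum-free induction medium, eight half-log steps from 100 uM.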

[6] = read-out: Protein phosphatase 2A (PPP2R4), PTPA (gene 5524); assay: LTEA_HepaRG_PPP2R4: Life Technologies and Expression Analysis (LTEA) Assay for Protein phosphatase 2A (PPP2R4) using HepaRG (AID 2283522)
In short: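 Using HepaRG cultures maintained in 0.5% DMSO, chemicals are tested 48 h at up to 100 uM in duplicate. Induction or suppression of PPP2R4 mRNA, measured by qRT-PCR, is fitted bidirectionally against the vehicle baseline.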

[7] = read-out: Lipoprotein lipase (LPL), LPL (gene 4023); assay: LTEA_HepaRG_LPL: Life Technologies and Expression Analysis (LTEA) Assay for Lipoprotein lipase (LPL) using HepaRG (AID 2283515)
In short: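 Concentration-response testing used half-log steps from 100 uM in 0.5% DMSO on human HepaRG cells, 48 h, duplicate wells. Phenobarbital 1 mM served as induction control; LPL mRNA was normalized to ACTB, GAPDH, POLR2A.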

[8] = read-out: Paternally Expressed 10 (PEG10), PEG10 (gene 23089); assay: LTEA_HepaRG_PEG10: Life Technologies and Expression Analysis (LTEA) Assay for Paternally Expressed 10 (PEG10) using HepaRG (AID 2283520);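 for AC50: differentiated HepaRG human liver cells in serum-free induction medium with 0.5% DMSO; PEG10 transcript by qRT-PCR normalised to ACTB GAPDH and POLR2A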
In short: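 After 48 h exposure of differentiated HepaRG cells (0.5% DMSO vehicle, eight concentrations up to 100 uM, duplicates), PEG10 mRNA was measured by TaqMan qRT-PCR. Values were normalised to endogenous control genes and analysed bidirectionally against vehicle.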

Measured: AC50

Chain of Nuclear factor NF-kappa-B p105 subunit (Homo sapiens) (P19838 whole entry, looked up): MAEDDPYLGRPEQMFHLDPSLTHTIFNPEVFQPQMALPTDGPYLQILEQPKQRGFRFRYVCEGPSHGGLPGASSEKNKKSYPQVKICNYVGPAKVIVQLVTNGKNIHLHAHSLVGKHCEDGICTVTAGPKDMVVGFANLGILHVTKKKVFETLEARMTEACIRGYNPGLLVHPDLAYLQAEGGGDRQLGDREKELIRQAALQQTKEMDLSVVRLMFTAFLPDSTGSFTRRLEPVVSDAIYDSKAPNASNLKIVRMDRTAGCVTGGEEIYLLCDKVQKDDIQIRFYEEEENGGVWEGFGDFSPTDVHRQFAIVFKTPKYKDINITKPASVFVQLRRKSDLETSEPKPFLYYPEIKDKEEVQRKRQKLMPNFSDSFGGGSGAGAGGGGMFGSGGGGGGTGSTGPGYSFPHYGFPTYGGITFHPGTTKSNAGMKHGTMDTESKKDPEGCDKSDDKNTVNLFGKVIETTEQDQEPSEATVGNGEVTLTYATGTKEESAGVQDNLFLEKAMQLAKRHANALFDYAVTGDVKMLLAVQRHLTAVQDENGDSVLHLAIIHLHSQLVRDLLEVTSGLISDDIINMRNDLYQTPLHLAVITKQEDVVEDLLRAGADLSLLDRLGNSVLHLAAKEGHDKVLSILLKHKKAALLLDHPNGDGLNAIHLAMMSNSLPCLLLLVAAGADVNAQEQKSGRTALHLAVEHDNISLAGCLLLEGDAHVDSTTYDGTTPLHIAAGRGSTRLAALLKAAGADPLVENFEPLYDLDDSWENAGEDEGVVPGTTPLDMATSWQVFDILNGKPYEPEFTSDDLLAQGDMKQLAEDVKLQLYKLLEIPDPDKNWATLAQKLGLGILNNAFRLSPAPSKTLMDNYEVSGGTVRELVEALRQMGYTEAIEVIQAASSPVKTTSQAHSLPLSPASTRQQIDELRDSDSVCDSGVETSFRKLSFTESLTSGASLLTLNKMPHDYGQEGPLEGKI

NNC(=O)c1ccncc1
not listed: [7] | [8]
inactive: all other assays above

CCCCCCCCCCCCCCO
inactive: all assays above

NC(=O)N(O)[C@@H]1COc2cc(OCc3ccccc3)ccc21
inactive: all assays above

CCCCCCCCN(C)C
not listed: [5] | [8]
inactive: all other assays above

OCCNCCO
not listed: [5]
inactive: all other assays above

NC(N)=O
not listed: [8]
inactive: all other assays above

CCCCCCCC1CCC(=O)O1 (stereo not given)
not listed: [5]
inactive: all other assays above

CCn1nc(C)c2c1C(=O)NCC(c1ccc(O)cc1)=N2
not listed: [8]
inactive: all other assays above

CCCCCOC(C)=O
inactive: all assays above

C=CN1CCCC1=O
not listed: [5]
inactive: all other assays above

O=C(O)[C@H](O)[C@@H](O)C(=O)O
inactive: all assays above

C[C@]12C=CC(=O)C=C1CC[C@H]1[C@@H]3C[C@@H](O)[C@](O)(C(=O)CO)[C@@]3(C)C[C@H](O)[C@@]12F
not listed: [5] | [8]
inactive: all other assays above

Cn1cc[nH]c1=S
not listed: [8]
inactive: all other assays above

CCCCCCCCCCCCCCCCOS(=O)(=O)O
not listed: [5]
inactive: all other assays above

c1ccc(C(O[C@@H]2CCCN(CCc3ccc4c(c3)OCO4)C2)c2ccccc2)cc1
active: [2] 76.5 µM | [3] 69.7 µM | MYC, MYC (gene 4609) 83.4 µM | [4] 25.2 µM | [6] 50 µM
inactive: [1] | [7]

OCc1ccccc1
not listed: [8]
inactive: all other assays above

COc1cc(C(C)C)c2c(c1)S(=O)(=O)N(COc1cc(=O)n3cccc(OCCN4CCCCC4)c3n1)C2=O
active: [7] 21.2 µM | [3] 23.4 µM | [4] 19.7 µM | [8] 19.5 µM
inactive: [1] | MYC, MYC (gene 4609) | [5] | [6]

CC(C)C(=O)Nc1ccc([N+](=O)[O-])c(C(F)(F)F)c1
inactive: [1] | [6]
active: [2] 55.5 µM | [7] 85.7 µM | [3] 60.8 µM | MYC, MYC (gene 4609) 50 µM | [4] 79.6 µM

OC[C@H]1O[C@@H]2O[C@H]3[C@H](O)[C@@H](O)[C@@H](O[C@H]4[C@H](O)[C@@H](O)[C@@H](O[C@H]5[C@H](O)[C@@H](O)[C@@H](O[C@H]6[C@H](O)[C@@H](O)[C@@H](O[C@H]7[C@H](O)[C@@H](O)[C@@H](O[C@H]1[C@H](O)[C@H]2O)O[C@@H]7CO)O[C@@H]6CO)O[C@@H]5CO)O[C@@H]4CO)O[C@@H]3CO
not listed: [5]
inactive: all other assays above

Cn1c(=O)c2[nH]cnc2n(C)c1=O
inactive: all assays above

OC[C@H]1O[C@@](CO)(O[C@H]2O[C@H](CO)[C@@H](O)[C@H](O)[C@H]2O)[C@@H](O)[C@@H]1O
not listed: [8]
inactive: all other assays above

O=c1[nH]cnc2c1ncn2[C@H]1CC[C@@H](CO)O1
not listed: [5]
inactive: all other assays above

COCc1nnc(-c2ccc[n+]([O-])c2)n1-c1c(Cl)c(Cl)cc2[nH]c(=O)c(=O)[nH]c12
not listed: [5] | [8]
inactive: all other assays above

O=C1CN(N=Cc2ccc([N+](=O)[O-])o2)C(=O)N1
active: [7] 91.3 µM | MYC, MYC (gene 4609) 80.1 µM
not listed: [5] | [8]
inactive: all other assays above
